Rab9 prom act: activates the Rab9 promoter; Huh7 Rab9 promoter-luciferase reporter, luminescence, 24 h; Potency, µM (titrated, usually from 9.22 µM), most hits filed as activators; hit rate 2.8% among 320,000; AID 485297; note: nearly all actives have a fitted effect of over 60% in size
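Luminescence read-out: Huh7 cells stably expressing Rab9-luciferase, treated 24 h with compound at 37 °C, then lysed with luciferase reagent for 10 min at ambient before reading.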
ELG1 repair inh: blocks ELG1-dependent DNA repair in HEK293T cells | HEK293T ELG1-luciferase reporter, luminescence, 16 h; DNA damage induced by 5-fluorouridine | Potency, µM (highest dose often 46.1 µM), most hits filed as inhibitors | hit rate 2.3% among 330,000 | AID 504467; note: nearly all actives have a fitted effect of over 55% in size
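In this reporter screen, reduction of luminescence relative to DMSO vehicle indicated activity. Compounds and 5-fluorouridine were added together to 2,000 cells per well, incubated for 16 hr at 37 °C, then developed with ONE-Glo.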
FLuc modulator: counter-screen for miR-21 project: firefly luciferase inhibitors or activators; Potency, µM (top dose mostly 57.5 µM), usual class: inhibitors; P08659; hit rate 6.9% among 360,000; purified FLuc, Km substrates, luminescence inhibition; note: nearly all actives have a fitted effect of over 55% in size
Target sequence (P08659 whole entry, looked up): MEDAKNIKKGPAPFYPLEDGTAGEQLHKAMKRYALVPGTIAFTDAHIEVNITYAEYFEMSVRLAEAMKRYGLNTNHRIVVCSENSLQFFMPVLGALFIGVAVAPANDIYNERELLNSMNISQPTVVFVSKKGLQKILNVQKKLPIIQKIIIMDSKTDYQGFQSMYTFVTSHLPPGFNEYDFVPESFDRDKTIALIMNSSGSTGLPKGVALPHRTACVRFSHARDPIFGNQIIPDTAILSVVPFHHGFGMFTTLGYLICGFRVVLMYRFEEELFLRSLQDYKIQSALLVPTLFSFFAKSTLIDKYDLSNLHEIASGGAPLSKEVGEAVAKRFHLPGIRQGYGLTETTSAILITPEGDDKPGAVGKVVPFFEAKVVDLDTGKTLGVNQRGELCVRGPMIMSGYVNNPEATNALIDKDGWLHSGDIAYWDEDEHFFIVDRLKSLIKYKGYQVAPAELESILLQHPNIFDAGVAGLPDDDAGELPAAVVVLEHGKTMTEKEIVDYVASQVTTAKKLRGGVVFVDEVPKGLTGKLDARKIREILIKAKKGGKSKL
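Purified P. pyralis luciferase, 10 nM final, with Km-level 10 uM D-luciferin and 10 uM ATP in 50 mM Tris acetate pH 7.5, 10 mM Mg acetate, 0.01% Tween-20, 0.05% BSA; 6-point qHTS titration about 60 µM downward; luminescence read.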
SMN2 splice up: increases expression of the SMN2 splice variant. hit rate 2.8% among 210,000. Potency, µM (series often up to 46.1 µM), most hits filed as activators. HEK293 SMN2-luciferase splicing reporter, luminescence, 30-36 h; note: nearly all actives have a fitted effect of over 55% in size
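qHTS luciferase splicing reporter: luminescence rises when SMN2 exon 7 is included in transfected HEK293 cells. Compound exposure lasted 30-36 h at 37C, with 4.5 mM final sodium butyrate as control, followed by a ONE-Glo read.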
ELG1 genotox: induces genotoxicity in HEK293T cells with luciferase-tagged ELG1; AID 504466; HEK293T ELG1-luciferase reporter, luminescence, 16 h; hit rate 1.3% among 330,000; Potency, µM (series often up to 46 µM), hits mostly activators; note: nearly all actives have a fitted effect of over 60% in size
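After overnight (16 hr) compound treatment at 37 °C, ELG1-luciferase HEK293T cells were lysed with ONE-Glo; luminescence quantified 30 min later at room temperature.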
NPC1 promoter act: activates the NPC1 promoter; Huh7 NPC1 promoter luciferase reporter, 24 h; Potency, µM (top dose mostly 9.22 µM), actives largely listed as activators; hit rate 2.4% among 320,000; AID 485313; note: nearly all actives have a fitted effect of over 60% in size
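Compounds in DMSO were transferred onto Huh7 NPC1-luciferase reporter cells pre-incubated 2 h; after 24 h at 37 °C, Amplite reagent was dispensed and luminescence recorded 10 min later.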
Hits are given with their value; i = inactive; ? = inconclusive; nt = no result given; [ ] = remark or other dose. Rows were chosen to be rich in hits. Some 9.3% of all compounds tested hit in one or more screens of this group. Calls come from the whole dose curve; as a rule, active = well fitted curve in the direction sought with a large enough effect; inconclusive = small, poorly fitted or top-dose-only effect, or another doubt; inactive = no such curve, though single readings can be large; an effect the other way counts as inactive or inconclusive.

SMILES	Rab9 prom act	ELG1 repair inh	FLuc modulator	SMN2 splice up	ELG1 genotox	NPC1 promoter act
O=C(O)CS(=O)(=O)C(c1ccccc1)c1ccccc1	nt	nt	nt	i[9.22 µM]	nt	nt
CC(C)(C)C(=O)CP(=O)(O)O	nt	nt	nt	i[9.22 µM]	nt	nt
COc1cc(CN=C(C)c2c(O)n(C3CCCCC3)c(=O)[nH]c2=O)cc(OC)c1	i	?	i	nt	i	i
COc1ccc(-n2c(/C=C/c3ccc(O)c(OC)c3)nc3ccccc3c2=O)cc1	i	?	?	nt	i	i
O=C1NC(=O)N(c2ccccc2F)C(=O)/C1=C/c1ccc(Sc2nc3ccccc3[nH]2)o1	i	i	?	i[1.84 µM]	i	i
CC12CC[C@H]3[C@@H](CCC4(O)C[C@H](O)CCC34/C=N/NC(=O)c3ccccc3O)C1(O)CCC2C1=CC(=O)OC1 (some centres not stated)	i	?	27µM	nt	i	i
O=C(O)c1cc[c]([Hg][S]c2ncnc3nc[nH]c23)cc1	nt	nt	nt	i[9.22 µM]	nt	nt
CC(C)(C)n1cc(C(=O)c2ccc3ccccc3c2O)cn1	0.56µM	?	0.67µM	i	?	0.45µM
COc1cc(/C=C/[N+](=O)[O-])ccc1O	i	23.1µM	?	?	i	i
CC(=O)c1ccc(OC(=O)N(C)c2ccccc2)cc1	?	?	i	16µM	?	?
COc1cccc(-n2c(/C=C/c3ccc(O)c(O)c3)nc3ccccc3c2=O)c1	i	8.2µM	?	nt	i	i
CCCCn1c(O)c(C(C)=NCc2cccnc2)c(=O)[nH]c1=O	i	i	i	nt	i	i
Cc1ccc(-c2nnc(Nc3ccc(OC(F)(F)Cl)cc3)c3ccccc23)cc1S(=O)(=O)NC(C)(C)CO	nt	nt	5.36µM	i	nt	nt
C[C@@H]1C[C@@H]([C@H](O)CC2CC(=O)NC(=O)C2)C(=O)[C@@H](C)C1	i	0.291µM	i	i	i	i
CC(C)Oc1cccc(C(=O)C2CCCN(Cc3ccon3)C2)c1 (configuration not stated)	i	i	i	nt	i	i
CNC(=O)Oc1ccc2c(c1)C(=O)c1ccccc1CO2	i	?	11µM	i	i	i
C=C[C@H](Cc1ccccc1)N(Cc1ccccc1)S(=O)(=O)N(Cc1ccccc1)[C@H](C=C)Cc1ccccc1	nt	?	nt	nt	i	nt
O=C1NC(=O)C(=Cc2ccc(N3CCN(C(=O)c4ccccc4)CC3)c([N+](=O)[O-])c2)C(=O)N1	i	i	21.3µM	nt	i	i
COc1ccc(C/C(=N\OC(C)=O)c2ccc(OC)cc2)cc1	i	?	0.601µM	nt	i	i
CN(C)c1ccc(NC(=O)Oc2ccccc2)cc1	i	?	3µM	i	?	i
CN(C)c1ccc(N)cc1	nt	nt	nt	i	nt	nt
C[C@@H]1CC([C@H](O)CC2CC(=O)NC(=O)C2)C(=O)[C@@H](C)C1 (some centres not stated)	nt	nt	nt	i	nt	nt
Cc1cc(C(=O)CS(=O)(=O)c2ccccc2)cc(C)c1OC(=O)N(C)C	0.79µM	?	6.7µM	10µM	i	3.2µM
COc1cc2c(cc1OC)[C@@H]1C(=O)c3ccc4c(c3O[C@@H]1CO2)C[C@H](C(C)C)O4	i	0.058µM	i	nt	i	i
COc1ccc(-n2c(O)c(/C(C)=N/Nc3ccccc3)c(=O)[nH]c2=O)cc1	i	7.3µM	i	nt	i	i
SMILES	Rab9 prom act	ELG1 repair inh	FLuc modulator	SMN2 splice up	ELG1 genotox	NPC1 promoter act
O=C(COC(=O)c1cccc(NC(=O)c2ccc(Br)cc2)c1)c1ccc(Br)cc1	nt	nt	4.3µM	i	nt	nt
C[C@@](Br)(C(=O)O)[C@H](Br)C(=O)O	nt	nt	nt	i[9.22 µM]	nt	nt
CC[N+](C)(C)c1cccc(O)c1	i	i	i	?	i	i
O=C1NC(=O)N(c2cccc(Cl)c2)C(=O)/C1=C\c1ccc(Sc2nc3ccccc3[nH]2)o1	i	i	24µM	i	i	i
CCCCn1c(N)c(C(=O)OCCOC)c2nc3ccccc3nc21	i	8.2µM	i	nt	i	i
C[C@H](c1ccccc1)N1CCN([C@@H](C)c2ccccc2)CC1	nt	nt	nt	i[9.22 µM]	nt	nt
Cc1ccc2c(Cl)cc(Cl)c(OCC(=O)N(C(C)C)C(C)C)c2n1	i	26µM	i	i	i	i
CCOc1ccc(NC(=O)c2c(C)nn(Cc3ccccc3)c2Cl)cc1	i	i	i	nt	?	i
Cn1cnc2cc(NC(=O)c3ccc(Cl)cc3)ccc21	2.8µM	?	12µM	11µM	?	2.8µM
O=S(=O)(O)F	nt	nt	nt	i	nt	nt
N#CCCn1cc(C(=O)Nc2ccc([N+](=O)[O-])cc2)c(-c2ccc3c(c2)OCCO3)n1	i	?	i	?	i	i
COc1ccc(C(=O)Nc2nnc(S(=O)(=O)N(CC(C)C)c3ccc(C)cc3)s2)cc1OC	nt	nt	8.5µM	nt	nt	nt
COc1ccc(-c2cc(=Nc3cccc(C(=O)O)c3)c3cc(C)ccc3o2)cc1	?	?	9.5µM	nt	5.8µM	i
CCC(=NC(C)c1ccccc1)c1c(O)n(C)c(=O)n(C)c1=O (configuration not stated)	i	?	i	i	i	i
COP(=O)(OC)c1nc(-c2cccc3ccccc23)oc1N1CCCCC1	i	?	i	i	i	i
CCOP(=O)(OCC)c1nc(-c2cccc3ccccc23)oc1N1CCCCC1	i	23µM	i	i	i	i
Cc1ccc(-n2c(/C=C/c3ccc4c(c3)OCO4)nc3ccccc3c2=O)cc1	i	18.4µM	i	i	i	i
O=c1[nH]c(O)c(N=Nc2ccc3c(c2)OCCO3)c(=O)[nH]1	i	?	1.5µM	i	?	i
C/C(=N\NC(=S)Nc1ccccc1)c1c(O)n(C)c(=O)n(C)c1=O	i	?	12µM	i	i	i
Cc1ccc(C(=O)Nc2nc3ccccc3n2CCN2CCCC2)cc1	?	?	10.7µM	nt	4.61µM	i
C[C@@H]1CC[C@@H]2N(C1)C[C@H]1[C@@](O)([C@H](O)C[C@]3(O)[C@H]4CC[C@H]5[C@]6(O)O[C@]4(C[C@]13O)[C@@]5(C)CC[C@@H]6O)[C@@]2(C)O	nt	nt	nt	i[9.22 µM]	nt	nt
Cc1ccc(C(=O)Nc2nc3ccccc3[nH]2)cc1	0.631µM	?	0.0953µM	nt	?	0.562µM
Cc1ccc2nc(NC(=O)c3cccn(Cc4ccccc4F)c3=O)sc2c1	nt	nt	i	nt	nt	nt
Cc1ccc(C(=O)n2c(N)nc3ccccc32)cc1	0.1µM	?	0.19µM	0.4µM	0.21µM	?
CN(C)c1ccc(C(=O)N/N=C/C23CC[C@@H](O)CC2(O)CC[C@@H]2[C@@H]3CCC3(C)C(C4=CC(=O)OC4)CCC23O)cc1 (some centres not stated)	i	8.2µM	i	nt	i	i
CCOc1cc(C=O)ccc1O	nt	i	nt	i	i	nt
CC(=NCc1ccc2c(c1)OCO2)c1c(O)n(C)c(=O)n(C)c1=O	i	?	i	i	i	i
O=C(Nc1ccccc1OC(=O)N1CCCCC1)N1CCCCC1	i	i	i	i	i	i
NNC(N)=S	nt	nt	nt	i	nt	nt
